This passage reports Percent Effect results from ChEMBL document CHEMBL3988442, “University of Dundee, Small-Polar-MMV Screening Library” (2021).

For some assays here: Entries with a potency or affinity are not part of this list.

What all share (set-up): scale not given: direction of the effect not stated beside the values
Test [1] has as its target Protein translocase subunit SecA (Escherichia coli (strain K12)) (UniProt P10408). Briefly: Assay to Identify E. coli SecA ATPase Inhibitors. The format is functional. Particulars: 30 µM.
Test [2] concerns the target T1, Ubiquitin-activating enzyme e1, putative (Leishmania donovani (strain BPK282A1)) (UniProt E9BSI1).
T1 sequence (whole entry): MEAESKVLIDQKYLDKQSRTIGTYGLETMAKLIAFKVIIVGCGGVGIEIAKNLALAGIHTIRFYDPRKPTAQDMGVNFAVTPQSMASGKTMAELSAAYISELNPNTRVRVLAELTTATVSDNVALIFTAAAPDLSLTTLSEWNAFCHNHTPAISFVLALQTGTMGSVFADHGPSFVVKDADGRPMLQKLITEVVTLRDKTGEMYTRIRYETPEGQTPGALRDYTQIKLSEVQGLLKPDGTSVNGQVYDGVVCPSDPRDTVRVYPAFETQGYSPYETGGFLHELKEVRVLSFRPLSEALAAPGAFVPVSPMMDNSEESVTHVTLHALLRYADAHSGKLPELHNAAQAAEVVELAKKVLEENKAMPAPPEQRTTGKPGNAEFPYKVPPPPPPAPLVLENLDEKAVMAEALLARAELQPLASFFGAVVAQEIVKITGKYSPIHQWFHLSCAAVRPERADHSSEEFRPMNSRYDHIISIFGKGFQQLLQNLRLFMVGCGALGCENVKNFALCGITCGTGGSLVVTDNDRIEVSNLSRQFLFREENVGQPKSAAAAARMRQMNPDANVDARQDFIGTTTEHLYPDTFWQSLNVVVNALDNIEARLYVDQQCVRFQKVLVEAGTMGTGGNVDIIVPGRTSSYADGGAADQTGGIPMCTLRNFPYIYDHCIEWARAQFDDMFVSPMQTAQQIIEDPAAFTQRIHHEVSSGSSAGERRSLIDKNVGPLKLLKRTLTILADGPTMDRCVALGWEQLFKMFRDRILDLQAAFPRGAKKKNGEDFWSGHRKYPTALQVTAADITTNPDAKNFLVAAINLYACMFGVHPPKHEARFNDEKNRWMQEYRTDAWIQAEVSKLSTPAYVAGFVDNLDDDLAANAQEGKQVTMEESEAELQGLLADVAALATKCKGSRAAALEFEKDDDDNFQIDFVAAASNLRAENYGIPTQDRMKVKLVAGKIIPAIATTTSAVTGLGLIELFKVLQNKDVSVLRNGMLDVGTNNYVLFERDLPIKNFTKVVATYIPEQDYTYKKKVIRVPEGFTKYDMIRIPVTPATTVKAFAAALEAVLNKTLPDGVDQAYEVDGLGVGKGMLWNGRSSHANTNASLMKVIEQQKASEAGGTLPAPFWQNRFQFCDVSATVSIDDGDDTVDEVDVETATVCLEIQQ
Briefly: Leishmania donovani Ubiquitin Activating Enzyme (LdE1). The class given is functional. The settings on record: 30 µM.

Test [3] addresses Sialic acid-binding Ig-like lectin 9 (Homo sapiens) (UniProt Q9Y336). The experiment in a line: Hs-Siglec9 ALPHAscreen SOP 20170721. Particulars: 10 µM.
The next test relates to Trypanosoma cruzi. The experiment in a line: Trypanosoma cruzi phosphomannomutase and mannose-1-phosphate guanylyltransferase assay. The class given is functional. The settings on record: 10 µM.
The target in test [4] is T2, Arginase-2, mitochondrial (Homo sapiens) (UniProt P78540).
T2 sequence (whole entry): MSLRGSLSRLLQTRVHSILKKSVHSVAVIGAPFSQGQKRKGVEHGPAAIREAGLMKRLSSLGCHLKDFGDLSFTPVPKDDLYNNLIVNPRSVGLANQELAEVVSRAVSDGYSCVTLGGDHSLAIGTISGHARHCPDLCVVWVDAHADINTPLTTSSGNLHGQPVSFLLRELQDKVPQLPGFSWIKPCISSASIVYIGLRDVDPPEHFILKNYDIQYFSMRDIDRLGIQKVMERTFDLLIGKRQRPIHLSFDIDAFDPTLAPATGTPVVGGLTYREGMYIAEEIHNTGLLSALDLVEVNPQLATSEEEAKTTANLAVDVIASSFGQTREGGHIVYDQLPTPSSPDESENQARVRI
The experiment in a line: in vitro enzyme assay to detect the production of urea directly proportional to the activity of Arginase II. Note: in the data most compounds retested in dose-response had high values. Particulars: 33.3 µM. The class given is functional.

Test [5] addresses T3, Proteasome subunit beta (Trypanosoma cruzi) (UniProt O96673).
T3 sequence (whole entry): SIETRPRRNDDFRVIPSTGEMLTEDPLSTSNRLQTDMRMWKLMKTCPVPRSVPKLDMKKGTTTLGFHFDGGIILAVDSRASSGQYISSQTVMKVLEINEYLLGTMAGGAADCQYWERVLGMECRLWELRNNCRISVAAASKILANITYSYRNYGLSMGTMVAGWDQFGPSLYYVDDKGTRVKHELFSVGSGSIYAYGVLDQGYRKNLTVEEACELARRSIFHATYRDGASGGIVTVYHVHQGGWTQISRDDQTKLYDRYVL
Briefly: Trypanosoma cruzi proteasome chymotrypsin-like activity (TcProtChymo) assay. Note: in the data most compounds retested in dose-response had high values. The format is functional. Particulars: 9.37 µM.

The species named for another test is Homo sapiens. The experiment in a line: To identify inhibition of the IFN signalling (Jak-Stat) pathway via expression of an eGFP reporter gene under the control of an IFN-stimulated response element (ISRE) containing MxA promoter. Particulars: 30 µM. The class given is functional.
The target in test [6] is T4, Tyrosyl-tRNA synthetase, putative (Trypanosoma cruzi (strain CL Brener)) (UniProt Q4DSP6).
T4 sequence (whole entry): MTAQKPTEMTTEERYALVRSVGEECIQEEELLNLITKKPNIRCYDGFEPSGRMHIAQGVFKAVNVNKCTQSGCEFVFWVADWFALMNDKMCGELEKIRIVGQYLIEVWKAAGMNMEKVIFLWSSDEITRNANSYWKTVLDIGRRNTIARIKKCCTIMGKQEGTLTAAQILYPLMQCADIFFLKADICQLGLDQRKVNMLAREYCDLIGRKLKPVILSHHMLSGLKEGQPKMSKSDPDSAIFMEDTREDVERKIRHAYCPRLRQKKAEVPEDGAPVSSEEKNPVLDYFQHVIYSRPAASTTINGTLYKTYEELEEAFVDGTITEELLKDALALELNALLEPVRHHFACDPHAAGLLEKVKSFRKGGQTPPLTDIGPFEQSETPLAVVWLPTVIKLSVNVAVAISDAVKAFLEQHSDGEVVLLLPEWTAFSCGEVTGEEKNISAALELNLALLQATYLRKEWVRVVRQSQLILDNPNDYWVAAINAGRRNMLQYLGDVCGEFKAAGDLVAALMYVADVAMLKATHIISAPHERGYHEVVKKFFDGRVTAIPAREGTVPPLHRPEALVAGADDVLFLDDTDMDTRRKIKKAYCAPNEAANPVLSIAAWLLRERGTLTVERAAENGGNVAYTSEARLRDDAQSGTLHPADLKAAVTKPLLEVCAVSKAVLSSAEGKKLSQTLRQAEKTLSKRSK
The experiment in a line: Trypanosoma cruzi tyrosyl tRNA synthetase (TcYRS) _High Tyrosine SOP. Note: in the data most compounds retested in dose-response had high values. The class given is functional. The settings on record: 30 µM.

Test [7] deals with T4, Tyrosyl-tRNA synthetase, putative (Trypanosoma cruzi (strain CL Brener)). Briefly: Trypanosoma cruzi tyrosyl tRNA synthetase (TcYRS) SOP. The settings on record: 30 µM. The class given is functional.
The target of test [8] is Chromo domain-containing protein 1 (Saccharomyces cerevisiae (strain ATCC 204508 / S288c) (Baker's yeast)) (UniProt P32657). The experiment in a line: ScCHD-1 Enzyme Inhibition Assay. Note: in the data most compounds retested in dose-response had high values. The format is functional. The settings on record: 30 µM.
Sequence of Chromo domain-containing protein 1 (Saccharomyces cerevisiae (strain ATCC 204508 / S288c) (Baker's yeast)) (P32657 whole entry, the tested form may be a part): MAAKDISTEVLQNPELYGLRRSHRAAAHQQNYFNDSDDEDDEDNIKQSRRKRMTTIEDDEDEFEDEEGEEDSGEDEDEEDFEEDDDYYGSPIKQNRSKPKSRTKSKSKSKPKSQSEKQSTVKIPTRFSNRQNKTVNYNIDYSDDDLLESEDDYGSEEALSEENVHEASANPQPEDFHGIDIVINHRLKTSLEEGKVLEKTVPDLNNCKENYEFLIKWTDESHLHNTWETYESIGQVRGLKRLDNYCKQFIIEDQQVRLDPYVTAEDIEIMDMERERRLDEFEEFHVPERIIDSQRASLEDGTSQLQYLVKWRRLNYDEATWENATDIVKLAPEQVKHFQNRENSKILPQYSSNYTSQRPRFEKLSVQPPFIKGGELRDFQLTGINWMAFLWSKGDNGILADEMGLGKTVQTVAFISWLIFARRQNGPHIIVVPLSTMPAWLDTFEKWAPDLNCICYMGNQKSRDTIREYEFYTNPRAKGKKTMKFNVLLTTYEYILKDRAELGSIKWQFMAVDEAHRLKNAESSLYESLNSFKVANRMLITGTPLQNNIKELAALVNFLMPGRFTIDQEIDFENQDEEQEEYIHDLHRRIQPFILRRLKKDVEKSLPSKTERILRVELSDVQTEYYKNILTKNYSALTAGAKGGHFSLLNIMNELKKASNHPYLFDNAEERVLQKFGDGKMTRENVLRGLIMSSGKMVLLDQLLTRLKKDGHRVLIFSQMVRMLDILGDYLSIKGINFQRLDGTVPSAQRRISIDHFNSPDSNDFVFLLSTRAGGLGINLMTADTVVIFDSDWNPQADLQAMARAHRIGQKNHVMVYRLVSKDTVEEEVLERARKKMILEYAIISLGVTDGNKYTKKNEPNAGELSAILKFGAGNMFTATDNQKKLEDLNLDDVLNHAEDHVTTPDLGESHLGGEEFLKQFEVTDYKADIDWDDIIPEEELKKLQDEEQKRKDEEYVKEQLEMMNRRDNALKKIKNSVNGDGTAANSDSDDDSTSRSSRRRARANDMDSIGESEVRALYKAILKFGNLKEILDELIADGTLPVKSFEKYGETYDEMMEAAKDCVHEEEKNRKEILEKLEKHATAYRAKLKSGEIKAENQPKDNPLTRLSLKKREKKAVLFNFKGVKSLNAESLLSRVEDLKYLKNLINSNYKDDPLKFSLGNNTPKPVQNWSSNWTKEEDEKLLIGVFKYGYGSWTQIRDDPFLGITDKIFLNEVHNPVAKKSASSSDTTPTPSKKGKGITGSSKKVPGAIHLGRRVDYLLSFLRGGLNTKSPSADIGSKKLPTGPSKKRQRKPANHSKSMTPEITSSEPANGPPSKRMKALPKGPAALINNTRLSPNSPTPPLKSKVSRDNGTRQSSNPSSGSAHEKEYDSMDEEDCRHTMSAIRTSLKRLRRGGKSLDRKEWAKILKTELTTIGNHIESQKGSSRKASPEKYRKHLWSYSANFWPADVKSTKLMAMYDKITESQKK

Sequence of Protein translocase subunit SecA (Escherichia coli (strain K12)) (P10408 whole entry): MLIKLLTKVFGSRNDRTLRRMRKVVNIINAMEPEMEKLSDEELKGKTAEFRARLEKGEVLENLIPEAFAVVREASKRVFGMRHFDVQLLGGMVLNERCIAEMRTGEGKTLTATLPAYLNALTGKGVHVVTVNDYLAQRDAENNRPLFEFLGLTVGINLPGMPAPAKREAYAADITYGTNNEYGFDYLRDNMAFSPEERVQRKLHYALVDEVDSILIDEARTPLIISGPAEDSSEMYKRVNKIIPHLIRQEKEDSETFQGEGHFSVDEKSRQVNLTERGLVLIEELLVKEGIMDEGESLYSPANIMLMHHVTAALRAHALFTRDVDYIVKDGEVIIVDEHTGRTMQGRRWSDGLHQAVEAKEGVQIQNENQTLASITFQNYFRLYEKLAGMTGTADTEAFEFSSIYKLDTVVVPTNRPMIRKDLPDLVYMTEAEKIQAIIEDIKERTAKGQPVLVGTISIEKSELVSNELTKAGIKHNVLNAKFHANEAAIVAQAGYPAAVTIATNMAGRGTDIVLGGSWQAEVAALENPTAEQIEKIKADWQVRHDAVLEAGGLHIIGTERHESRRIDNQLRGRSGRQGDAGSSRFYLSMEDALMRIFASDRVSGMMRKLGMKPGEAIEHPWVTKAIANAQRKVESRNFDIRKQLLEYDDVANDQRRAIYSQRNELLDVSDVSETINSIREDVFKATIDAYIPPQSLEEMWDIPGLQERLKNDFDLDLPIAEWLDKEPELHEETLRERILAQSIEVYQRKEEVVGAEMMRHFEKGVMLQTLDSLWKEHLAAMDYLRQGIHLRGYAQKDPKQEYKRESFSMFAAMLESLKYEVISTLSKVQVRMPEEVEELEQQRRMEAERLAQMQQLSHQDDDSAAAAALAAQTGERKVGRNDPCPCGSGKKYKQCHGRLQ
Sequence of Sialic acid-binding Ig-like lectin 9 (Homo sapiens) (Q9Y336 whole entry): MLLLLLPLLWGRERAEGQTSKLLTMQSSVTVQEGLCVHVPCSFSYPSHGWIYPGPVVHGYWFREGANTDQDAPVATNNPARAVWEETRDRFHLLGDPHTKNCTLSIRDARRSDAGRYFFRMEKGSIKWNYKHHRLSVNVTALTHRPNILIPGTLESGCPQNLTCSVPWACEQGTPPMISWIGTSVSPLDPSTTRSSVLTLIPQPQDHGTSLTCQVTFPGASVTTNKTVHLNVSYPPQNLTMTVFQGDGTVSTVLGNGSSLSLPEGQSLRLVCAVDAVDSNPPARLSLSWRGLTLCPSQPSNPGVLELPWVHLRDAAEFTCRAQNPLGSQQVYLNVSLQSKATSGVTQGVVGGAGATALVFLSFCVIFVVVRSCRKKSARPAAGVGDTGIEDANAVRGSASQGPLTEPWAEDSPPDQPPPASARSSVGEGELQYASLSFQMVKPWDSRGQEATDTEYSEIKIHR

Consider `CC(C)N1CCO[C@H]2CN(C(=O)c3ccc(N(C)C)cc3)C[C@H]21`, for which the Percent Effect in test [1] was -3.12%; in test [2], 1.3%; in test [3] it was -9.38%; in the test on Trypanosoma cruzi, -6.13%; in test [4], 3.64%; in test [5] it was 15.6%. Besides, the Percent Effect in the test listed under Homo sapiens is 4.68%; in [6] it was 8.95%; in [7], 12.8%; in test [8], -3.55%.
For the molecule `c1nc2n(n1)CC(NCc1csc(-c3ccsc3)n1)CC2` (stereo not given), the Percent Effect in [1] is -1.39%; in test [2] it was 7.69%; in test [3], -4.25%; in the test on Trypanosoma cruzi, 1.97%; in test [4] it was 9.43%; in test [5], 2.3%. The Percent Effect in the test listed under Homo sapiens is 6.22%; in test [6], 9.09%; in test [7] it was 20.5%; in [8], -0.275%.
Turning to `CNC(=O)C1CCC(NC(=O)N(C)Cc2c(C)noc2C)CC1` (stereo not given), the Percent Effect in test [1] was -5.49%; in test [2], 10.3%; in [3] it was -15.1%; in the test with Trypanosoma cruzi, 11%; in test [4], -3.28%; in test [5], 1.96%. The Percent Effect is 2.07% in the test filed under Homo sapiens, 6.22% in [6], 18.1% in [7] and 96.3% in test [8].
As for `CCN(CC1CCOC1)C(=O)Nc1ccc(OC)nc1` (stereo not given), the Percent Effect was -0.796% in test [1]; 17.9% in [2]; -22.4% in test [3]; 2.35% with Trypanosoma cruzi; 2.46% in test [4]; 18.2% in test [5]. The Percent Effect in the test filed under Homo sapiens was 15.6%; in [6], 2.39%; in test [7] it was 22.9%; in test [8] it was -7.72%.
In the case of `Cc1cc(NCc2cc3n(n2)CCCN(S(C)(=O)=O)C3)ncn1`, the Percent Effect was -8.82% in [1]; 2.7% in test [2]; 4.07% in [3]; 3.59% in the test on Trypanosoma cruzi; 5.94% in test [4]; 4.97% in [5]. Besides, the Percent Effect stood at 0.911% in the test filed under Homo sapiens, 3.72% in [6], 12.2% in test [7] and 0.638% in test [8].
For the molecule `Cc1c(O)oc(-c2ccc(Br)cc2)nc1=O`, the Percent Effect is -4.74% in test [1]; -73.3% in [2]; -12.4% in test [3]; 2.96% with Trypanosoma cruzi; -4.87% in test [4]; 12.6% in test [5]. For the same molecule, the Percent Effect was 12.7% in the test listed under Homo sapiens, 3.17% in test [6], 15% in [7] and -18.8% in test [8].
Turning to `COCCc1noc(CN2CCCCC2Cn2cc(C)cn2)n1` (stereo not given), the Percent Effect was -0.511% in test [1]; -2.56% in test [2]; -0.235% in test [3]; 3.85% with Trypanosoma cruzi; -1.23% in [4]; 3.84% in test [5]. The Percent Effect in the test filed under Homo sapiens was 12.7%; in [6], -3.35%; in test [7] it was 6.02%; in test [8], -1.31%.
On to `Cc1ncsc1CCC(=O)N1CCCC[C@H](N(C)C)C1`, for which the Percent Effect in test [1] is -5.77%; in test [2], 13.5%; in test [3], 14.4%; in the test on Trypanosoma cruzi it was 9.02%; in test [4], 52.8%; in test [5], 13.7%. Moreover, the Percent Effect in the test listed under Homo sapiens was 16.9%; in test [6], 7.98%; in test [7], 21.9%; in test [8], -3.1%.
Turning to `O=C(Cc1csc(-c2nnc[nH]2)n1)N1CCCC1Cn1cccn1` (stereo not given), the Percent Effect in test [1] is -1.04%; in [2] it was 8%; in test [3], 5.84%; in the test on Trypanosoma cruzi, -0.402%; in test [4] it was -3.1%; in test [5], 8.74%. The Percent Effect in the test filed under Homo sapiens is -1.78%; in test [6], 2.63%; in test [7], 5.13%; in [8] it was -9.48%.
In the case of `CN(C)CC1CN(Cc2ccc3c(c2)OCO3)Cc2nccn2C1` (stereo not given), the Percent Effect is -10.1% in test [1]; -42.9% in test [2]; 7.99% in test [3]; 0.682% with Trypanosoma cruzi; -3.64% in test [4]; 5.56% in test [5]. Also, the Percent Effect in the test listed under Homo sapiens is 12.4%; in test [6], 0.526%; in test [7], 0%; in test [8] it was -1.33%.
Consider `CC(=O)N1CC(=O)N(c2ccccc2)CC12CCN(CC1CC1)C2` (stereo not given), for which the Percent Effect in test [1] was -11%; in [2], 1.3%; in test [3] it was 22.2%; in the test on Trypanosoma cruzi it was -1.27%; in [4] it was -2.02%; in test [5], 12.1%. Also, the Percent Effect was 15.9% in the test filed under Homo sapiens, 2.63% in test [6], -5.13% in [7] and -0.48% in test [8].
